HPGD block – blocks human HPGD enzyme activity; purified HPGD, NADH fluorescence kinetic, PGE2 substrate; Potency, µM, usual class: inhibitors; 150,000 compounds, 4.3% hits
Target sequence (P15428 whole entry, looked up): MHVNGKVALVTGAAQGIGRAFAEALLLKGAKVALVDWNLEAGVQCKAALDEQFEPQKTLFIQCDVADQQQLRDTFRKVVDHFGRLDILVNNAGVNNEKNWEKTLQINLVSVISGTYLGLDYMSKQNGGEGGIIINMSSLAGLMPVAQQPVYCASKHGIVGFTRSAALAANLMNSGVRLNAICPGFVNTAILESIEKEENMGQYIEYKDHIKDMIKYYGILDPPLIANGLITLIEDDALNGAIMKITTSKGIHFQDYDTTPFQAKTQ
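NADH formation kinetics: reaction with 30 uM PGE2 and 1 mM NAD+ (final), 20 nM enzyme, Tris-HCl pH 8 with Tween 20, after 15 min compound preincubation at room temperature. Fluorescence change, last versus first of five reads.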
ALDH1A1 inh – blocks purified human ALDH1A1 activity; P00352; Purified ALDH1A1, NADH fluorescence, propionaldehyde substrate; Potency, µM (highest dose often 75.3 µM), most hits filed as inhibitors; 220,000 compounds, 7.3% hits; AID 1030
HTT ATP protect – protects HTT-Q103 PC12 cells, measured by ATP | PC12 HTT-Q103 induced, cytoprotection, ATP luminescence, 40 h | Potency, µM (titrated, usually from 56.4 µM), actives largely listed as activators | 230,000 compounds, 0.14% hits | AID 1471; active = well fitted curve in the direction sought with a large enough effect; inconclusive = small, poorly fitted or top-dose-only effect, or another doubt; inactive = no such curve, though single readings can be large; an effect the other way counts as inactive or inconclusive; note: nearly all actives have a fitted effect of over 45% in size
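PC12 cells with ecdysone-inducible HTT exon 1 Q103-GFP, induced with 100 nM tebufenozide and co-treated with library compounds in a dose series (1536-well, 1500 cells/well). Cytoprotection read as ATP content by ATPlite luminescence.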
PNC inhibitor – blocks assembly of the perinucleolar compartment; PC3M PTB-GFP, PNC prevalence imaging, 16 h; hits give low values; activity change (PNC), negative = inhibition, % at 10 µM; 140,000 compounds, 3.1% hits; AID 2417;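 active = readout at or below -70, meaning at least 70% loss of cells showing the perinucleolar compartment, a nuclear body marking cancer cells; inconclusive = readout between -30 and a set limit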
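PC3M cells stably expressing PTB-GFP, 750–1000 cells/well, treated 16 h at 37 °C with compound (23 nl of library stock), in duplicate. After paraformaldehyde fixation and Hoechst stain, imaged at 20x; PNC prevalence scored by image analysis.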
RGS12 GoLoco inh – inhibitors of human Gai1-RGS12 GoLoco interaction (red fluorophore). P63096. Gai1:RGS12 GoLoco peptide FP, rhodamine, 10 min. Potency, µM (highest dose often 61.6 µM), actives largely listed as inhibitors. 230,000 compounds, 0.44% hits. AID 880; active = well fitted inhibition curve with a large enough effect, not every such curve was filed as active; inactive = no such curve, though single readings can be large or run the other way; note: nearly all actives have a fitted effect of over 30% in size
Target sequence (P63096 whole entry, looked up): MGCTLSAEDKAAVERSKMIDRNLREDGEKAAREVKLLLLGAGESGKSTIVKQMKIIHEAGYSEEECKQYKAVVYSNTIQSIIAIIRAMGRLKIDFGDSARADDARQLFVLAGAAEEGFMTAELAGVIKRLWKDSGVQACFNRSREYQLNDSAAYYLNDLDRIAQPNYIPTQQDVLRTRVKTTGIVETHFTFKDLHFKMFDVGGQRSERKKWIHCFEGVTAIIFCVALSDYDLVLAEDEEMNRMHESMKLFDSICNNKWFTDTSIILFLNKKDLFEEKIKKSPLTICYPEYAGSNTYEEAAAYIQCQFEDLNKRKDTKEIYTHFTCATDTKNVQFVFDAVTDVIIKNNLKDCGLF
HTT aggregate – inhibitors of mutant huntingtin aggregate formation in PC12 cells; PC12 HttQ103-GFP aggregates, Acumen cytometry, 40 h; Potency, µM (highest dose often 46.1 µM), usual class: inhibitors; 220,000 compounds, 1.1% hits; AID 1688; active = well fitted curve in the direction sought with a large enough effect; inconclusive = small, poorly fitted or top-dose-only effect, or another doubt; inactive = no such curve, though single readings can be large; an effect the other way counts as inactive or inconclusive; note: nearly all actives have a fitted effect of over 60% in size
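Quantitative HTS on tebufenozide-induced (100 nM) PC12 cells stably expressing polyQ103 Huntingtin exon 1–GFP. Reduction of bright GFP aggregates, detected by laser scanning cytometry after lysis, identified actives across the titration.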
Of the large screens only hits and unclear results are named; the others gave an inactive call. Hits are enriched below; roughly 11% of the tested compounds scored in any of these assays. Unless noted, calls come from the whole dose curve; as a rule, active = well fitted inhibition curve with a large enough effect (not every such curve was filed as active); inconclusive = small, poorly fitted or top-dose-only effect, or another doubt; inactive = no such curve, though single readings can be large or run the other way.

Cc1ccc(S(=O)(=O)/N=C2/NC(=O)/C(=C/c3cccnc3)S2)cc1	HPGD block 20µM
N#Cc1cc2sc3nnc(-c4ccncc4)n3c2cc1C#N	HTT ATP protect 12.6µM (no result: HTT aggregate)
Cn1c(SCc2ccccc2)nnc1-c1ccco1	none (no result: HPGD block, PNC inhibitor)
Clc1cccc(Oc2ncccn2)c1	PNC inhibitor -83
COc1cc(C2C=C(C34CC5CC(CC(C5)C3)C4)NC(=S)N2)cc(OC)c1OC (stereo not given)	ALDH1A1 inh 1.1µM
O=C(NCc1ccncc1)Nc1cccc([N+](=O)[O-])c1	none (no result: HPGD block, PNC inhibitor)
COc1ccc(S(=O)(=O)N2c3cc(Cl)ccc3Oc3nc4ccccc4nc32)cc1	PNC inhibitor -100
COc1ccc(/C=C2\CCCC(C(=O)C(F)(F)F)=C2O)cc1OC	ALDH1A1 inh 0.126µM, HTT aggregate inconclusive (no result: HPGD block, HTT ATP protect, PNC inhibitor)
O=C(c1ccccc1)n1c(=S)nc2ccccn21	none (no result: HPGD block, RGS12 GoLoco inh)
CCCc1cc(=O)[nH]c(SCC(=O)Nc2ccc3c(c2)CCC3)n1	none (no result: HPGD block, PNC inhibitor)
COc1cccc(-n2c(CN3CCN(c4ccccc4)CC3)nc3ccc([N+](=O)[O-])cc3c2=O)c1	ALDH1A1 inh 28.2µM
CCOC(=O)N1CCN(C(=O)c2cc3c(=O)[nH]c4ccccc4c3s2)CC1	ALDH1A1 inh inconclusive, PNC inhibitor -119
CC(=O)OC[C@@H]1O[C@H](C/C=N\OC[C@@H](O)[C@H]2O[C@H]3OC(C)(C)O[C@H]3[C@@H]2O)C=C[C@@H]1OC(C)=O	none (no result: HPGD block, PNC inhibitor, RGS12 GoLoco inh, HTT aggregate)
Cc1[nH]n(-c2ccccc2)c(=O)c1N=Nc1nccs1	HTT aggregate 11µM
CCCCC/C=C\C/C=C\CC1OC1C/C=C\CCCC(=O)O (stereo not given)	none (no result: PNC inhibitor, HTT aggregate)
CCNC(=O)CON=C1c2ccccc2-c2ccccc21	none
COCCNC(=O)C(c1ccc(F)cc1)N(C(=O)CCC(=O)Nc1nccs1)c1cccc(C)c1 (stereo not given)	HTT ATP protect inconclusive (no result: HPGD block, PNC inhibitor)
O=S(=O)(c1cc(Cl)cc(Cl)c1)N1CCCC1c1nc2ccccc2s1 (stereo not given)	PNC inhibitor -100
COc1ccc(C(=O)C[n+]2cn(C(F)F)c3ccccc32)c(F)c1	ALDH1A1 inh 10µM, HTT ATP protect inconclusive, HTT aggregate inconclusive (no result: HPGD block, PNC inhibitor)
N#Cc1cc2sc3nc4ccccc4n3c2cc1C#N	none
CN(C)C(=S)Nc1ccc2c(c1)OCO2	ALDH1A1 inh 10µM (no result: HPGD block, HTT ATP protect, PNC inhibitor)
O=C(N/N=C1/C[C@@H](O)[C@@H](O)[C@@H]2[C@@H]3C(=O)N(Cc4ccccc4)C(=O)[C@H]3CC[C@@H]12)OCc1ccccc1	none (no result: HPGD block, PNC inhibitor, RGS12 GoLoco inh, HTT aggregate)
CCOC(=O)C(C(C)=O)c1c(Br)c(O)c(O)c2c(C(=O)c3ccc(C)cc3)coc12 (stereo not given)	HPGD block 7.9µM, HTT aggregate inconclusive
Cn1c(=O)[nH]c(=O)c2c1nc(CN1CCN(c3ccc(F)cc3)CC1)n2CCc1ccccc1	PNC inhibitor -100
Cn1cccc1Cc1nnc(SCC(=O)N2CCCC2)n1CCc1ccccc1	ALDH1A1 inh inconclusive
COc1ccc(-n2cnnc2SCC(=O)Nc2cccc(S(=O)(=O)N3CCCCC3)c2)cc1	ALDH1A1 inh inconclusive
CCOC(=O)CCN1C(=O)[C@H]2[C@H]3[C@H](O)[C@H](O)C/C(=N/OCc4ccccc4)[C@@H]3CC[C@@H]2C1=O	none (no result: HPGD block, PNC inhibitor, RGS12 GoLoco inh, HTT aggregate)
O=c1cc(-c2ccccc2)nc2nc(-c3ccco3)[nH]n12	ALDH1A1 inh inconclusive, PNC inhibitor -117
Cc1ccc(S(=O)(=O)Nc2cc(=O)[nH]c(SCc3ccc(Cl)cc3)n2)cc1	ALDH1A1 inh inconclusive
Cn1c(=O)n(C)c2cc(C(=O)c3ccccc3)ccc21	ALDH1A1 inh 7.9µM
N#Cc1ccc(NCC(=O)Nc2ccc3c(c2)OCCO3)cc1	ALDH1A1 inh 13µM (no result: HPGD block, PNC inhibitor)
COc1ccc(C2=NN(C(N)=S)C(c3ccccc3)C2)cc1 (stereo not given)	ALDH1A1 inh 7.5µM (no result: HPGD block, PNC inhibitor)
CCC(C(=O)OCC(=O)Nc1ccc(SC(F)F)cc1)c1ccccc1 (stereo not given)	PNC inhibitor inconclusive
Cc1cccc(C(=O)n2c(=S)nc3ccccn32)c1	HPGD block 22.4µM, ALDH1A1 inh 10µM
Cc1ccc(-c2csc(Nc3ccc(S(N)(=O)=O)cc3)n2)o1	ALDH1A1 inh 2.2µM (no result: HPGD block, PNC inhibitor)
CC(C)CCOC(=O)/C=C/c1ccccc1	none (no result: PNC inhibitor, HTT aggregate)
CN=c1scc(-c2cccs2)n1/N=C/c1ccc(O)c(O)c1O	HPGD block 5µM, ALDH1A1 inh 6.3µM, PNC inhibitor inconclusive, HTT aggregate inconclusive
Cn1cccc1Cc1nnc(SCC(=O)Nc2ccccc2F)n1CCc1ccccc1	ALDH1A1 inh 25µM
COc1ccc(C(=O)CSc2nnc(-c3ccco3)c(-c3ccco3)n2)cc1	ALDH1A1 inh 4µM (no result: HPGD block, HTT ATP protect, PNC inhibitor, HTT aggregate)
CCCC(=O)Nc1ccc(NC(=O)c2ccco2)cn1	none (no result: HPGD block, RGS12 GoLoco inh)
COCCOC(=O)C1=C(C)N(c2ccccc2)C(=O)NC1c1cccc([N+](=O)[O-])c1 (stereo not given)	ALDH1A1 inh inconclusive, HTT aggregate inconclusive
O=C(/C=C/c1ccc[nH]1)c1ccc(F)cc1	none (no result: HPGD block, PNC inhibitor)
O=C(NCCN1C(=O)C2C3C=CC(C3)C2C1=O)Nc1ccccc1 (stereo not given)	ALDH1A1 inh 12.6µM
O=C(Oc1ccc2c(-c3ccccc3)cc(=O)oc2c1)C1CCCCC1	HPGD block inconclusive, ALDH1A1 inh 2.2µM, HTT aggregate inconclusive
CCSc1ccccc1C(=O)NCc1cccnc1	ALDH1A1 inh inconclusive (no result: HPGD block, PNC inhibitor)
Brc1ccccc1C1=Nn2c(nnc2-c2ccco2)SC1	none (no result: HPGD block, ALDH1A1 inh, PNC inhibitor)
COc1ccc(-c2nnc(SCC(=O)N3CCCCC3)o2)c(OC)c1	HPGD block inconclusive, ALDH1A1 inh inconclusive
O=C(/C=C/Nc1ccc(F)cc1F)c1cccs1	HPGD block inconclusive, ALDH1A1 inh 2.4µM
CC(C)[C@@H](CC(=O)N[C@@H]1CCCC[C@H]1C(=O)N[C@H](CC(=O)N[C@@H](CCC(=O)O)CC(=O)O)Cc1ccccc1)NC(=O)C[C@H](Cc1c[nH]c2ccccc12)NC(=O)[C@@H]1CCCC[C@H]1N	ALDH1A1 inh inconclusive, HTT ATP protect inconclusive (no result: PNC inhibitor, HTT aggregate)
Cc1cc(Cl)c(S(=O)(=O)Nc2ccon2)cc1OCC(=O)NC1CCCCC1	PNC inhibitor inconclusive
O=C(NC(=S)Nc1ccc(C(=O)N2CCOCC2)cc1)c1ccc([N+](=O)[O-])cc1	HPGD block 0.708µM, ALDH1A1 inh 10µM, PNC inhibitor inconclusive
COc1ccc(/C=N/NC(=O)c2nn(-c3ccc(Cl)cc3)c(=O)c3c(N)scc23)cc1	HPGD block 11.2µM, ALDH1A1 inh 6.31µM
